Source: PubChem (National Center for Advancing Translational Sciences (NCATS))
Pf growth 96h: P. falciparum growth inhibition at 96 hours; P. falciparum luciferase reporter growth, 96 h; Potency, µM (highest dose often 28.7 µM), for the others: top-dose activity change, negative = inhibition, actives largely listed as inhibitors; hit rate 6.9% among 320,000; further: potency means the concentration at half of the fitted maximal effect; on the % scale 0 is the no-effect control and ±100 the full control effect
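Erythrocytes infected with luciferase-expressing P. falciparum were dispensed at 2% hematocrit and 0.05% parasitemia (final), then incubated with compounds 96 hours at 37 C in 5% CO2. Luminescence after detection reagent addition reported growth.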
SARS PLpro yeast: inhibitors of SARS-CoV papain-like protease in yeast. Potency, µM (top dose mostly 32.9 µM), for the others: at the highest dose activity, positive = growth rescue, usual class: activators. S. cerevisiae expressing SARS-CoV PLpro, growth rescue. hit rate 0.19% among 330,000; calls by dose curve; further: potency means the concentration at half of the fitted maximal effect; 0% is about no effect; nearly all actives have a fitted effect of over 55% in size
AMA1 RON2 block: inhibitors of Plasmodium falciparum AMA1-RON2 interaction; AlphaScreen AMA1-biotinylated RON2 peptide binding; hit rate 0.2% among 360,000; Potency, µM (top dose mostly 58.2 µM), inactives show at the highest dose activity change, negative = inhibition, usual class: inhibitors;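 further: potency means the concentration at half of the fitted maximal effect; 0% = vehicle wells and -100% = peptide control; nearly all actives have a fitted effect of over 45% in size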
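AMA1 (3D7) with his tag at 25 nM final met compounds first, then biotinylated RON2 peptide at 25 nM; detection used donor plus acceptor beads, 10 µg/mL apiece, read by AlphaScreen after 30 min at room temperature.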
Shiga toxin inh: inhibitors of Shiga toxin in Vero cells; inhibition, % at 38.7 µM; hit rate 9.2% among 290,000; Vero cells, Shiga toxin protein synthesis inhibition reporter; AID 2315; in the data active means inhibition mostly above about 28%, no sharp cut-off; inactive means mostly below about 43%; further: 0% is about no effect
Cycloheximide cs: counter-screen hit for Shiga toxin inhibitors, cycloheximide | cell reporter, cycloheximide protein synthesis inhibition counterscreen | max response, % | hit rate 12% among 300,000; in the data active means max response mostly above about 13%, no sharp cut-off; inactive means mostly below about 14%; further: read at 38.3 µM for the half of the compounds with a filed dose; 0% is about no effect
Pf growth 48h: inhibits P. falciparum growth in the first generation, 48 h; P. falciparum luciferase growth in erythrocytes, 48 h; Potency, µM (titrated, usually from 28.7 µM), for the others: at the top dose activity change, negative = inhibition, hits mostly inhibitors; hit rate 5.9% among 310,000; further: potency means the concentration at half of the fitted maximal effect; on the % scale 0 is the no-effect control and ±100 the full control effect
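In quantitative HTS format, infected erythrocytes bearing luciferase-reporter parasites were treated for a single generation at 37 C. Luminescence after adding detection reagent served as the growth measure.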
Starred values were filed as active, the others as inactive; [ ] = dose if it differs, or a comment. Most compounds without a hit are left out; they make up all but 19% or so of the library. Unless noted, the call rests on the fitted dose curve; in most records, active means well fitted curve in the direction sought with a large enough effect; inconclusive means small, poorly fitted or top-dose-only effect, or another doubt; inactive means no such curve, though single readings can be large; an effect the other way counts as inactive or inconclusive.

`C/C(=C\c1cccc(Cl)c1Cl)C(=O)c1c(C)cc(C)[nH]c1=O` gave Pf growth 96h 19µM*, SARS PLpro yeast 0%, AMA1 RON2 block 0%, Shiga toxin inh -16, Cycloheximide cs -3 and Pf growth 48h 0%.
For Cc1ccc(C)n1-c1ccc(N(C)C)cc1 the results were Pf growth 96h inconclusive, SARS PLpro yeast -3%, AMA1 RON2 block 28µM*, Shiga toxin inh 16, Cycloheximide cs 17 and Pf growth 48h 14%.
`CC(C)=CCc1c(O)cc2c(c1O)C(=O)CC(c1ccc(O)cc1)O2` (centres undefined) gave Pf growth 96h 22%, SARS PLpro yeast -10%, AMA1 RON2 block -1%, Shiga toxin inh 29, Cycloheximide cs 23* and Pf growth 48h -8%.
For O=C(NNC(=O)c1ccccc1Cl)c1ccncc1 the results were Pf growth 96h 5%, SARS PLpro yeast -1%, AMA1 RON2 block -5%, Shiga toxin inh -10, Cycloheximide cs -2 and Pf growth 48h -2%.
Screening Cc1sc2nc(-c3ccncc3)[nH]c(=O)c2c1-c1ccccc1 returned Pf growth 96h -3%, SARS PLpro yeast 3%, Shiga toxin inh -6, Cycloheximide cs -6 and Pf growth 48h -2%.
For CCCN(CCC)c1nc(-c2ccccn2)nc2ccccc12 the results were Pf growth 96h 0.33µM*, SARS PLpro yeast -5%, AMA1 RON2 block 33%, Shiga toxin inh -9, Cycloheximide cs -3 and Pf growth 48h 0.83µM*.
For CCN1CCN(c2cc(C)c3cc(NC(=O)CCC(=O)N4CCN(c5ccccc5OC)CC4)ccc3n2)CC1 the results were Pf growth 96h 88%, SARS PLpro yeast 1%, AMA1 RON2 block -3%, Shiga toxin inh 4, Cycloheximide cs 17* and Pf growth 48h inconclusive.
COc1ccc(OCCN2CCC(C(=O)NC(c3ccc(Cl)cc3)c3ncccc3C)CC2)cc1 (centres undefined) was read as AMA1 RON2 block -29%.
COC(=O)[C@@]1(Cc2ccc(F)cc2)[C@H]2c3cc(C(=O)N(C)C)n(CC4CC4)c3C[C@H]2CN1C(=O)c1ccccc1 was read as AMA1 RON2 block -15%.
For Cn1c(-c2ccccc2O)cc2ccccc21 the results were Pf growth 96h 5.2µM*, SARS PLpro yeast -40%, AMA1 RON2 block -11%, Shiga toxin inh 33, Cycloheximide cs 6 and Pf growth 48h 3.7µM*.
Screening CC(NC(=O)c1csc2ccccc12)C1CCCO1 (centres undefined) returned SARS PLpro yeast 1%, AMA1 RON2 block 3%, Shiga toxin inh 63*, Cycloheximide cs 32* and Pf growth 48h 38%.
COc1cc(NC(=O)CCC(=O)Nc2ccc3nc(N4CCOCC4)cc(C)c3c2)cc(OC)c1OC was read as Pf growth 96h 4%, SARS PLpro yeast -2%, AMA1 RON2 block -10%, Shiga toxin inh -9, Cycloheximide cs -3 and Pf growth 48h 34%.
`O=C(O)c1cccc2c(/C=N/Nc3ccccn3)c[nH]c12` gave Pf growth 96h 93%, SARS PLpro yeast 2%, AMA1 RON2 block 0%, Shiga toxin inh 70*, Cycloheximide cs 39* and Pf growth 48h 83%.
`N#C/C(=C\c1cccnc1)C(=O)Nc1ccccc1` gave Pf growth 96h -4%, SARS PLpro yeast -4%, AMA1 RON2 block 11%, Shiga toxin inh 19, Cycloheximide cs 18* and Pf growth 48h 30%.
For CCC(C)c1ccccc1NC(=O)COc1ccc(-c2nnco2)cc1 (centres undefined) the results were Pf growth 96h -1%, SARS PLpro yeast 1%, AMA1 RON2 block 4% and Pf growth 48h inconclusive.
Cc1cccc(OCCC(=O)Nc2c(C)n(C)n(-c3ccccc3)c2=O)c1 was read as Pf growth 96h inconclusive, SARS PLpro yeast 2%, AMA1 RON2 block 2%, Shiga toxin inh -3, Cycloheximide cs -1 and Pf growth 48h 4%.
Screening Cc1ccc(NC(=O)COc2ncnc3cc([N+](=O)[O-])ccc23)cc1S(=O)(=O)N1CCOCC1 returned Pf growth 96h -19%, SARS PLpro yeast -1%, AMA1 RON2 block -10%, Shiga toxin inh -9, Cycloheximide cs -3 and Pf growth 48h -26%.
`O=C(c1ccc(-c2ccccc2)cc1)C1CCCN(Cc2ccncc2)C1` (centres undefined) gave Pf growth 96h 17%, SARS PLpro yeast -2%, AMA1 RON2 block -1%, Shiga toxin inh 53, Cycloheximide cs 48* and Pf growth 48h -15%.
`O=c1c2ccccc2nnn1CSc1ccc2ccccc2n1` gave Pf growth 96h inconclusive, SARS PLpro yeast -2%, AMA1 RON2 block 3%, Shiga toxin inh 11, Cycloheximide cs 11 and Pf growth 48h -5%.
Screening CCn1cc(C(=O)NC(C)C2CC3CCC2C3)cn1 (centres undefined) returned Pf growth 96h -15%, SARS PLpro yeast 18%, AMA1 RON2 block 21%, Shiga toxin inh 17, Cycloheximide cs 1 and Pf growth 48h -1%.
`COc1ccc(-c2cc(C(=O)OC3CCOC3=O)c3ccccc3n2)cc1` (centres undefined) gave SARS PLpro yeast -26%, AMA1 RON2 block 11%, Shiga toxin inh -21, Cycloheximide cs -2 and Pf growth 48h 20%.
Cn1nnc(NC(=S)NC(=O)Cc2ccccc2)n1 was read as Pf growth 96h 2.1µM*, SARS PLpro yeast 0%, AMA1 RON2 block 62%, Shiga toxin inh 17, Cycloheximide cs 6 and Pf growth 48h -18%.
For O=C(CSc1ccc2nnc(-c3ccccn3)n2n1)Nc1ccc(F)cc1F the results were Pf growth 96h inconclusive, SARS PLpro yeast 7%, AMA1 RON2 block -25%, Shiga toxin inh -11, Cycloheximide cs 2 and Pf growth 48h inconclusive.
O=[N+]([O-])c1cc(-c2ccn[nH]2)ccc1Cl was read as Pf growth 96h 13%, SARS PLpro yeast -5%, AMA1 RON2 block -4%, Shiga toxin inh -1, Cycloheximide cs 4 and Pf growth 48h 39%.
O=C(NCCCN1CCC(Cc2ccccc2)CC1)C1CCN(S(=O)(=O)N2CCC3(CC2)OCCO3)CC1 was read as Pf growth 96h -4%, SARS PLpro yeast 1%, AMA1 RON2 block -1%, Shiga toxin inh 128, Cycloheximide cs 35* and Pf growth 48h inconclusive.
`CCN(CC)CCN1C(=O)C(=O)/C(=C(/O)c2ccc(C)cc2)C1c1ccncc1` (centres undefined) gave Pf growth 96h inconclusive, SARS PLpro yeast 4%, Shiga toxin inh -7, Cycloheximide cs -3 and Pf growth 48h 20%.
CCC(=O)Nc1ccc(C(=O)NNC(=O)C(c2ccccc2)c2ccccc2)cc1 was read as Pf growth 96h inconclusive, SARS PLpro yeast 9%, AMA1 RON2 block 10%[11.6 µM], Shiga toxin inh -2, Cycloheximide cs -6 and Pf growth 48h 0%.
Screening CCc1ccc(-c2cc(C)no2)cc1S(=O)(=O)N1CCN(c2cc(C)ccc2C)CC1 returned Pf growth 96h 11%, SARS PLpro yeast 0%, AMA1 RON2 block -6%, Shiga toxin inh 3, Cycloheximide cs -2 and Pf growth 48h 13µM*.
Screening c1ccc(CCNc2nc(-c3ccccn3)nc3ccccc23)cc1 returned Pf growth 96h 1.7µM*, SARS PLpro yeast -1%, AMA1 RON2 block -1%, Shiga toxin inh 15, Cycloheximide cs 2 and Pf growth 48h 1µM*.
